Values joined by “and” are separate entries in the source; they are usually repeats but may differ in a detail not shown here. Equal entries are not always repeated. The panel holds about 79,000 compounds, 15% with a hit somewhere; the sample as a whole holds those more often. Cut-off read from the data, not from the text of the source: active = growth inhibition above about 70%; inactive = the rest.
Columns and labels:
[1] = NCI Yeast Anticancer Drug Screen. Data for the rad50 strain (AID 155);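 note: 0% = growth of vehicle-only cultures of the same strain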; settings: S. cerevisiae rad50 strain growth inhibition; at 50.0 µM; hits give high values
Outline: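 Growth of the mutant yeast was measured after compound exposure and referenced to vehicle-treated cultures.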

[2] = NCI Yeast Anticancer Drug Screen. Data for the mec2-1 strain (AID 157); settings: S. cerevisiae mec2-1 strain, at 50.0 µM, hits give high values
Outline: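 Growth inhibition is read against vehicle-treated controls after compound exposure of the mec2-1 yeast strain, which is defective in DNA damage repair or cell cycle control.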

[3] = NCI Yeast Anticancer Drug Screen. Data for the sgs1 mgt1 strain (AID 161);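 note: 0% = growth of cultures given vehicle only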; settings: S. cerevisiae sgs1 mgt1 strain, at 50.0 µM, hits give high values
Outline: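 Percent growth inhibition was derived by comparing compound-exposed mutant yeast with vehicle-exposed cultures. The strain carries alterations in DNA damage repair.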

[4] = NCI Yeast Anticancer Drug Screen. Data for the cln2 rad14 strain (AID 165);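 note: 0% = growth equal to vehicle treated cultures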; settings: S. cerevisiae cln2 rad14 strain, at 50.0 µM, hits give high values
Outline: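 Growth inhibition, relative to vehicle-treated controls, is the read-out. The test organism is a yeast strain with defined genetic alterations, cln2 rad14.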

[5] = NCI Yeast Anticancer Drug Screen. Data for the bub3 strain (AID 167); settings: S. cerevisiae bub3 mutant strain, at 50.0 µM, hits give high values
Outline: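 Whole-cell yeast assay. The mutant strain was incubated with compounds, and growth inhibition was determined by comparison with vehicle-treated cells.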

[6] = NCI Yeast Anticancer Drug Screen. Data for the mlh1 rad18 strain (AID 175); settings: S. cerevisiae mlh1 rad18 strain growth inhibition; at 50.0 µM; hits give high values
Outline: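 Cells of a genetically altered yeast strain, deficient in DNA damage repair, were treated with compound. Their growth was then compared with that of vehicle-treated cultures to give inhibition.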

Measured: growth inhibition

O=Nc1ccc(NO)cc1
inactive: [1] 29.9% and 34% | [2] 32.7% and 7.45% | [3] 33.5% and 20.3% | [4] -25.2% and 22.3% | [5] 3.2% and 47.5% | [6] 3.35% and 31.6%

CC(=O)OCC1OC(Sc2nc(-c3ccc(Cl)cc3)c(C#N)c(=O)n2C2OC(COC(C)=O)C(OC(C)=O)C(OC(C)=O)C2OC(C)=O)C(OC(C)=O)C(OC(C)=O)C1OC(C)=O (configuration not stated)
inactive: [1] 8.9% and 6.85% | [2] 7.4% and -3.8% | [3] 9.7% and -9.1% | [4] -18.6% and -12.2% | [5] 9.75% and -7.95% | [6] 2.8% and -46.5%

CC(C)CC(NC(=O)COc1ccccc1Cl)C(=O)O (configuration not stated)
inactive: [1] -9.6% and 5.05% | [2] 15.5% and 14.3% | [3] 3.4% and 6.9% | [4] -11.8% and -9.2% | [5] 1.25% and 7.15% | [6] -8.75% and -13.3%

CC(=O)C(C)(CCC#N)CCC#N
inactive: [1] -7.25% and 12.7% | [2] 12.1% and -9.2% | [3] -1.4% and -1% | [4] -3.95% and -36.5% | [5] 9.35% and -5.15% | [6] -12.1% and 27%

O=C(O)C1=C/C(=C(/c2ccccc2)c2cc(C(=O)O)c(O)c3ccccc23)c2ccccc2C1=O
inactive: [1] 4.2% and -7.7% | [2] -29.1% and -27.1% | [3] -21.2% and -34.4% | [4] 22.7% and 23.1% | [5] -9.45% and -3.8% | [6] -1.45% and -4.1%

CC(C)(O)C(I)C[n+]1ccccc1 (configuration not stated)
inactive: [1] 38.5% and -7.55% | [2] 41.6% and -2.95% | [3] 50.5% and -28.9% | [4] 4.9% and -6.9% | [5] 39.9% and 0.85% | [6] 46.9% and -7.3%

O=C(O)/C=C(\F)C(=O)O
inactive: [1] -9.8% and 14.7% | [2] -14.2% and 7.95% | [3] -3.05% and 10.9% | [4] -1.6% and -9.15% | [5] 3.65% and -20.8% | [6] 0.7% and 11.6%

Nc1c2c(nc3ccccc13)CCCC2 (tested in a mixture with another compound)
inactive: [1] -7.95% and -12.2% | [2] -20.4% and -22.8% | [3] -14.9% and -14% | [4] 9.6% and 9.4% | [5] -21.2% and -18.6% | [6] -11.7% and -0.1%

Nc1cc(=O)[nH][nH]1
inactive: [1] -11.7% and -11.5% | [2] -9.65% and -5.8% | [3] -2.15% and -22.4% | [4] -5.9% and -7.35% | [5] -17.8% and -0.2% | [6] -15.8% and -9.2%

OC1CC2CCC(C1)S2 (configuration not stated)
inactive: [1] -1.3% and 4.3% | [2] -25.3% and -2.75% | [3] -3.7% and 13.3% | [4] 9.85% and 13.3% | [5] 2.5% and 4.4% | [6] -11.6% and -1.55%

CN1C(=O)N/C(=C\c2ccc(S(=O)(=O)N/N=C\C(O)C(O)C(O)C(O)CO)cc2)C1=O (configuration not stated)
inactive: [1] 2.65% and 7.85% | [2] 8.3% and 22.2% | [3] 17.9% and -4.2% | [4] 7.65% and 3.75% | [5] -19.1% and -1% | [6] 15.3% and 41.5%

CC1(C)OCC(C2OC(C)(C)OC2C2OC(O)C=CC2=O)O1 (configuration not stated)
inactive: [1] 19.8% and 18.5% | [2] 18.9% and 2.1% | [3] 24.6% and 6.5% | [4] 9.05% and -4.9% | [5] 24.9% and 10.9% | [6] 20.3% and 10.6%

O=c1oc2c(O)c(O)cc3c(=O)oc4c(O)c(O)cc1c4c23
inactive: [1] 25.8% and 6.65% | [2] 18.6% and -20.1% | [3] 34.7% and -10.7% | [4] 19% and -8.75% | [5] 29% and -35.9% | [6] -8.1% and -19.1%

O=c1[nH]c2[nH]c(=S)[nH]c(=S)c2[nH]1
inactive: [1] -19.7% and 13.8% | [2] 8.45% and -2.5% | [3] -17.5% and -4.85% | [4] 13.8% and -41.7% | [5] -24.7% and -10.8% | [6] -20.1% and -0.3%

Cc1cc(=O)[nH]c2ccccc12
inactive: [1] 26.6% and 14% | [2] -6.3% and -2.8% | [3] -7.8% and -30.9% | [4] 6.3% and 21.8% | [5] 7.05% and -10.1% | [6] 6.45% and 12.5%

Cc1ccc(N(O)C(C)(C)C)cc1
inactive: [1] -16.4% and -2.35% | [2] -17.9% and 7.6% | [3] -4.3% and 3.05% | [4] -3.85% and -1.2% | [5] -23.9% and 13.8% | [6] 9.15% and -11.9%

N/N=C(/C(=O)c1ccccc1)c1ccccc1
inactive: [1] -10% and 18% | [2] 5.4% and 10% | [3] 5.4% and 0.5% | [4] 11.6% and -56% | [5] -3.1% and -1.85% | [6] 10.2% and 7.9%

Reference: PubChem BioAssay (NCI)
